# Experimental data from PubChem BioAssay.
# Where “and” joins values, the source holds several entries; their conditions need not be identical. Identical values can stand only once. Calls of active or inactive are those of the source.
# How the values were obtained:
# [1] = anti-His antibody binders, primary screen, artefact control for SMM control protein annotation, biochemical, small-molecule microarray, 635 nm fluorescence (AID 1128); details: anti-His Alexa647 antibody binding, higher = more signal;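 note: score merges feature fluorescence with signal-to-noise for each printed compound spot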
# [2] = tested on: Human papillomavirus type 1a E7 protein (residues 1-88); assay: HPV1a E7 small-molecule binders, primary screen, biochemical, small-molecule microarray, residues 1-88, 635 nm (AID 1129); details: small-molecule microarray binding, fluorescence 635 nm; higher = more signal
# [3] = target: Focal adhesion kinase 1 (Homo sapiens) (UniProt Q05397); assay: small-molecule microarray binders of FAK, primary screen, biochemical, 635/667 nm fluorescence, BSA, DTT (AID 1130); details: PTK2 binding, 635 nm fluorescence, higher = more signal;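 note: composite of spot emission at 667 nm and signal to noise over triplicate slides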
# Focal adhesion kinase 1 (Homo sapiens), sequence (Q05397 whole entry, looked up): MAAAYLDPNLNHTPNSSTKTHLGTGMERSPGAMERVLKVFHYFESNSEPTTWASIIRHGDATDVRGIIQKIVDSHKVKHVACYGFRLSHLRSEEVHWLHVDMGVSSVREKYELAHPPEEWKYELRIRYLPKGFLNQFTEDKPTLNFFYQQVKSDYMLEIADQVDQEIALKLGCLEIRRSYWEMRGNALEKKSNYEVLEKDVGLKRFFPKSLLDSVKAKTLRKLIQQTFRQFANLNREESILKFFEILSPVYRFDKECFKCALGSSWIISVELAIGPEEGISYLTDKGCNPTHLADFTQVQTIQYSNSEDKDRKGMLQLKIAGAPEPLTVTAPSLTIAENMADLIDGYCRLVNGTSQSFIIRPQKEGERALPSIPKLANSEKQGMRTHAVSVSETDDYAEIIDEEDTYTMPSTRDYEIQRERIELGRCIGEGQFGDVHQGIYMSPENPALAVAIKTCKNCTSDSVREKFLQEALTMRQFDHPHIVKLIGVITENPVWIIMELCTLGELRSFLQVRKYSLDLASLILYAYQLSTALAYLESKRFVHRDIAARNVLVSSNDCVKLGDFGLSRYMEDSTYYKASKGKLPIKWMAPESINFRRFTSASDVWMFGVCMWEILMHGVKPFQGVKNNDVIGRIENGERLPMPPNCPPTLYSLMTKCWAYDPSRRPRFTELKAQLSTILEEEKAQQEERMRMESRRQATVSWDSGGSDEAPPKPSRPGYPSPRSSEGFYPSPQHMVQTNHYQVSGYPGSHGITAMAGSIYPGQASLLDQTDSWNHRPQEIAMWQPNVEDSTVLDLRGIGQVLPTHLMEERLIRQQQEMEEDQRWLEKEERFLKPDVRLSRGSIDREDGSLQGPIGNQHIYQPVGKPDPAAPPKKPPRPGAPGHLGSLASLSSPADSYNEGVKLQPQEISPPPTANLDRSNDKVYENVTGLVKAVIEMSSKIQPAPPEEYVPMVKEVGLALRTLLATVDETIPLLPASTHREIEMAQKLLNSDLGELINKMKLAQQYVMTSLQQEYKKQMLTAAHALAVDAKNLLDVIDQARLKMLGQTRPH
# [4] = tested on: Fibrinogen (Alexa647-labelled); assay: fibrinogen binders on compound microarrays, profiling panel, artefact control for SMM control-protein annotation, biochemical, small-molecule microarray, 635/667 nm fluorescence (AID 1131); details: fibrinogen-A647 binding fluorescence, higher = more signal;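 note: z-score merges 667 nm fluorescence with per-spot signal-to-noise over triplicate slides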
# [5] = target: Follistatin (Homo sapiens) (UniProt P19883); assay: follistatin binders on small-molecule microarrays, primary screen, biochemical, small-molecule microarray, 635/667 nm fluorescence (AID 1132); details: FST binding, 635 nm fluorescence, higher = more signal
# Follistatin (Homo sapiens), sequence (P19883 whole entry, looked up): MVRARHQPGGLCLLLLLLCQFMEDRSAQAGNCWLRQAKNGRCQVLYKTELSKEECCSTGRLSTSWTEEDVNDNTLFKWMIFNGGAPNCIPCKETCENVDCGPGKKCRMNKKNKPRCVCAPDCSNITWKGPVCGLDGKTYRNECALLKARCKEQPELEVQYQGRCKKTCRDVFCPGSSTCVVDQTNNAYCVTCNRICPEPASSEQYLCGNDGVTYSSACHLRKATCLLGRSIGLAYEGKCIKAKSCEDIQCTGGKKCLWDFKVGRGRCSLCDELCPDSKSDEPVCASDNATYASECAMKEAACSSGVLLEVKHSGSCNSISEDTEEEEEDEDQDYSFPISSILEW
# [6] = target: Fibroblast growth factor 2 (Homo sapiens) (UniProt P09038); assay: FGF2 binders on small-molecule microarrays, primary screen, biochemical, small-molecule microarray, 635/667 nm fluorescence (AID 1133); details: small-molecule microarray binding, FGF2, fluorescence 635/667; higher = more signal
# Fibroblast growth factor 2 (Homo sapiens), sequence (P09038 whole entry, looked up): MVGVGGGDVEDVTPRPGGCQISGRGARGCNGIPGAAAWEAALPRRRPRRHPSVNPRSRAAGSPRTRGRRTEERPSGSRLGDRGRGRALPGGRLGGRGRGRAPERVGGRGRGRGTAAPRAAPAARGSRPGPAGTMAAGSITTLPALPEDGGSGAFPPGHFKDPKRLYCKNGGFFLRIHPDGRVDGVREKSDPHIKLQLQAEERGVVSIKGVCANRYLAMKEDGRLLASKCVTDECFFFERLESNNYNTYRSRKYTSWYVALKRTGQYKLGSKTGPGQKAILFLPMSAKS
# [7] = mitochondrial membrane potential change in A549 cells, profiling panel, cell-based, JC-1 fluorescence, basal, 24 h, 100 nL (AID 1138); details: higher = more signal;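 note: A549 lung adenocarcinoma cells under basal conditions with no added stimulus; test concentration not given here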
# Lefty1 = Lefty1 binders on small-molecule microarrays, primary screen, biochemical, small-molecule microarray, 635/667 nm fluorescence (AID 1139); details: small-molecule microarray binding, fluorescence 635/667; higher = more signal
# [8] = tested on: wheat germ agglutinin (Triticum aestivum), Alexa647-labelled; assay: wheat germ agglutinin binders on compound microarrays, profiling panel, artefact control for SMM control-protein annotation, biochemical, small-molecule microarray, 635/667 nm fluorescence (AID 1140); details: WGA-A647 binding, 635 nm fluorescence, higher = more signal;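 note: score merges 667 nm feature emission with signal to noise over triplicate slides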
# [9] = target: Luciferin 4-monooxygenase (Photinus pyralis) (UniProt P08659); assay: firefly luciferase enzyme inhibitors, primary screen, biochemical, luminescence, purified enzyme, 2006 set (AID 1141); details: SteadyGlo luminescence, 30 min, higher = more signal, called active from +8 up or from −8 down;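 note: cell-free assay with purified firefly luciferase at 100 ng per well in PBS; test concentration not given here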
# Luciferin 4-monooxygenase (Photinus pyralis), sequence (P08659 whole entry, looked up): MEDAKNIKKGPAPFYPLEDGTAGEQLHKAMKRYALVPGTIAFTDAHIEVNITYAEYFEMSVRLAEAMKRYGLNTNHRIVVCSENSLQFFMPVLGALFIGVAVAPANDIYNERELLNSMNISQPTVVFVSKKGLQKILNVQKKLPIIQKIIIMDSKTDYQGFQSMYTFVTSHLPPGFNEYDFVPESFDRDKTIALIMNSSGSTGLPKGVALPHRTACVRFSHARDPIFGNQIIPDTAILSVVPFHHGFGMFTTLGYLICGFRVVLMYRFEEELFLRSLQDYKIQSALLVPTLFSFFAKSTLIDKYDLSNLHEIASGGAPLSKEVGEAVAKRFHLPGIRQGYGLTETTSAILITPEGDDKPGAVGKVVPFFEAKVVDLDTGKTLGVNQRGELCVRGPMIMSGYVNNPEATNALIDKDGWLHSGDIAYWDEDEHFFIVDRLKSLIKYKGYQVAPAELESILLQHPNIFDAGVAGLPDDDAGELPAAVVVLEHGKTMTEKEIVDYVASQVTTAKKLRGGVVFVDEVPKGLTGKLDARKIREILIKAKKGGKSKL
SMILES,composite z-score [1],composite z-score [2],composite z-score [3],composite z-score [4],composite z-score [5],composite z-score [6],z-score [7],composite z-score (Lefty1),composite z-score [8],z-score [9]
C=CCN(C(=O)C(c1cccs1)N(C(=O)/C=C\C(=O)O)c1ccc(CCO)cc1)c1ccc(OC)cc1 (stereo not given),0.502 and -2.51,-0.979 and -1.34,0.32 and -0.445,-1.36 and -2.21,-1.14 and -3.18,-2.42 and -2,0.413 and 1.3,-0.91 and -2.42,-0.4 and -0.894,-1.62 (inactive) and -1.01 (inactive)
COC(=O)[C@@]1(Cc2ccccc2)[C@H]2c3cc(C(=O)N(C)C)n(C[C@H](O)CO)c3C[C@H]2CN1C(=O)c1ccccc1,0.456 and 0.65,0.23 and 0.965,0.805 and 0.641,0.948 and 0.223,-0.342 and 0.453,-0.378 and -0.271,0.207 and 0.034,-0.6 and -0.308,0.877 and -0.0476,0.665 (inactive) and 1.66 (inactive)
CCOC(=O)C[C@H]1[C@H](OC(=O)c2ccccc2-c2ccccc2)[C@@H](NC(=O)Cc2ccc(OC)cc2)c2cc(OCCCO)ccc2N1C(=O)c1ccc2ccccc2n1,0.206 and -0.185,0.24 and 0.622,-0.0875 and 0.194,0.524 and 0.464,0.392 and 0.546,0.714 and 0.119,3.49 and 0.601,0.0614 and 1.07,0.172 and 0.238,-0.391 (inactive) and -0.85 (inactive)
COC(=O)C1=C(C)N(Cc2ccccc2)C2=C(C(C)=O)C[C@@](O)(C(=O)OC)C(=O)N2[C@@H]1c1ccccc1,1.23 and -0.0396,0.5 and 0.2,0.271 and -0.209,-0.378 and 1.02,0.247 and 0.12,1.55 and 0.0618,1.18 and 1.72,1.18 and 0.158,-0.48 and 0.228,-0.458 (inactive) and -1.7 (inactive)
C=CCN(CCCC)C(=O)C1N(c2ccc(CCO)cc2)C(=O)C2C(C(=O)O)C3C=CC21O3 (stereo not given),-1.5 and -1.42,-1.48 and -1.18,-1.03 and 0.339,-1.01 and -2.98,-0.852 and -2.67,-0.893 and -2.56,-0.898 and -0.353,-1.39 and -3.01,0.0666 and -1.56,1.5 (inactive) and -1.51 (inactive)
CC(C)CON=C1C[C@@H](O)[C@@H](O)[C@@H]2[C@@H]3C(=O)N(c4cccc(Oc5ccccc5)c4)C(=O)[C@@H]3CC[C@H]12,0.348,0.347,-0.195,0.202,0.39,0.397,0.0506,0.349,0.196,0.527 (inactive)
C=CCN(CCCC)C(=O)C(c1cccs1)N(C(=O)/C=C\C(=O)O)c1c(Cl)cccc1CO (stereo not given),-0.71 and -0.792,-0.925 and -1.1,-0.859 and 1.27,-2.84 and -3.52,-2.44 and -1.69,-2.72 and -1.18,-0.107 and -0.132,-2.81 and -2.2,-0.178 and -0.7,1.01 (inactive) and 0.833 (inactive)
CCN1C(=O)[C@H]2[C@H]3[C@H](O)[C@H](O)CC(=NOC)[C@@H]3CC[C@H]2C1=O,-0.121,-0.805,-0.384,0.245,0.0723,-0.0102,1.16,0.164,0.299,-0.554 (inactive)
C=CCN(C(=O)C1N(c2ccc(CCO)cc2)C(=O)C2C(C(=O)O)C3C=CC21O3)c1ccc(OC)cc1 (stereo not given),0.0218 and -0.668,-0.304 and -0.769,0.0134 and -1.17,-0.369 and -1.3,-0.697 and -0.794,-1.24 and -1.75,-0.742 and -0.718,-0.708 and -0.967,0.0183 and -0.967,-0.622 (inactive) and 2.07 (inactive)
COC(=O)C1=C(C)N(Cc2ccccc2)[C@]23O[C@](C(=O)OC)(C(=O)N2[C@@H]1c1ccccc1)[C@H]1C(=O)N(c2ccccc2)C(=O)[C@H]13,0.798 and 0.258,1.12 and 0.575,0.277 and 0.0443,0.77 and 0.267,0.516 and 1.01,0.562 and 0.626,0.6 and 0.565,0.477 and 1.27,1.07 and 0.541,-0.207 (inactive) and -0.978 (inactive)
C=C[C@@H](C)[C@@H](O)c1ccc(O)c2ccccc12,-0.46 and 0.408,-1.07 and -0.498,-0.221 and -0.422,-1.54 and 0.509,0.105 and 0.431,-0.162 and -0.329,0.287 and -0.728,-0.863 and -0.286,-1.19 and 0.506,-1.48 (inactive) and -0.181 (inactive)
CO[C@H]1COC(=O)[C@H](C)NC(=O)CC=C[C@@H](C)[C@H](OC)COC(=O)CC=C[C@@H]1C,-0.284,-1.4,-0.348,-1.86,1.28,1.71,0.106,1.62,-0.655,-0.885 (inactive)
C=CCN(CCCCC)C(=O)C1N(c2ccc(CCO)cc2)C(=O)C2C(C(=O)O)C3C=CC21O3 (stereo not given),-1.26 and -0.352,-1.44 and -0.943,-0.886 and -0.776,-0.916 and -0.657,-0.974 and -0.877,-0.989 and -0.883,0.157 and -0.0775,-1.47 and -0.885,0.961 and -0.241,-0.929 (inactive) and -0.832 (inactive)
CO[C@H]1COC(=O)CC=C[C@H](C)[C@H](OC)COC(=O)[C@@H](C)COC(=O)CC=C[C@@H]1C,0.155 and -0.15,0.151 and -0.833,0.445 and -0.105,-0.77 and -1.28,1.13 and 0.8,0.651 and 0.402,0.597 and 1.4,0.914 and 0.398,-0.464 and -0.424,-0.882 (inactive) and -1.16 (inactive)
Cc1cc2c(nc1C)CCCN2CC(C)ON=C[C@@H](C)[C@H](OCc1ccccc1)C(C)C (stereo not given in full),-0.265,-1.26,0.252,-0.709,0.141,-0.0657,-0.7,0.254,-0.911,0.765 (inactive)
C=CCN(C(=O)C1N(c2c(Cl)cccc2CO)C(=O)C2C(C(=O)O)C3C=CC21O3)c1ccc(OC)cc1 (stereo not given),0.0132 and -1.11,-0.52 and -1.47,-0.542 and -1.13,-0.79 and -1.58,-1.08 and -1.26,-1.37 and -1.76,-1.09 and 1.22,-2.14 and -2.24,0.174 and -1.28,1.4 (inactive) and -1.32 (inactive)
